RXFP1 agonist – RXFP1 (human) receptor agonism | Q9HBX9 | HEK293T-RXFP1 cAMP TR-FRET, 30 min; response scale: percent of porcine relaxin response, buffer zero | Potency, µM (highest dose often 57.5 µM), without a hit: at the top dose activation, most hits filed as activators | hit rate 0.3% among 370,000; further: potency means the concentration at half of the fitted maximal effect; on the % scale 0 is the no-effect control and ±100 the full control effect; nearly all actives have a fitted effect of over 60% in size
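cAMP rise read by TR-FRET after 30 min, 37C compound exposure (up to 58 uM) in RXFP1-transfected HEK293 cells with Ro 20174 present. EC50 from Hill-equation fits, with 29 nM porcine relaxin as 100% and buffer as basal.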
BRCA1 expr act – BRCA1 expression activation; MCF7-BRCA1-FFLuc reporter, luminescence, 48 h; response scale: scaled: vehicle 0%, 10 µM genistein 100%; hit rate 1.1% among 380,000; Potency, µM (highest dose often 46.1 µM), for inactives: top-dose activation, most hits filed as activators; AID 624202; further: potency means the concentration at half of the fitted maximal effect; nearly all actives have a fitted effect of over 80% in size
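Reporter cells (MCF7, BRCA1 promoter-firefly luciferase) received library compounds across a concentration series for 48 h. End-point luminescence was measured and concentration-effect curves derived after normalization.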
Giardia kill – kills Giardia lamblia | activity change, % at 7.66 µM, hits read low | Giardia lamblia trophozoite viability | hit rate 0.15% among 340,000; in the data active means activity change below about -80%; inconclusive means between about -30% and that limit;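 further: parasites exposed to compound for two days anaerobically before the ATP read; on the % scale 0 is the no-effect control and ±100 the full control effect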
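ATP-content bioluminescence gauges trophozoite survival. Cells (100/well) receive compound and incubate anaerobically for 48 hrs at 37 deg C; detection reagent follows for 15-30 min at room temperature.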
RXFP1 antagonist – antagonists of human relaxin receptor RXFP1. Q9HBX9. HEK293-RXFP1, relaxin-stimulated cAMP HTRF, 30 min; active compounds read low. activity change, negative = inhibition, % at 57.5 µM. hit rate 0.59% among 350,000. AID 1259400;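 active means activity change of -60% or lower, but not beyond a set lower limit; inconclusive means change between -60% and -40%, or beyond the set limit; inactive means change above -40%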; further: on the % scale 0 is the no-effect control and ±100 the full control effect
NPSR antagonist – antagonists of human neuropeptide S receptor cAMP signaling. hit rate 1% among 220,000. Q6W5P4. CHO-NPSR cells, cAMP TR-FRET, antagonist mode. Potency, µM (titrated, usually from 38.3 µM), without a hit: top-dose activity change, negative = inhibition, most hits filed as inhibitors. AID 1461; further: potency means the concentration at half of the fitted maximal effect; on the % scale 0 is the no-effect control and ±100 the full control effect; nearly all actives have a fitted effect of over 50% in size
Target sequence (Q6W5P4 whole entry, looked up): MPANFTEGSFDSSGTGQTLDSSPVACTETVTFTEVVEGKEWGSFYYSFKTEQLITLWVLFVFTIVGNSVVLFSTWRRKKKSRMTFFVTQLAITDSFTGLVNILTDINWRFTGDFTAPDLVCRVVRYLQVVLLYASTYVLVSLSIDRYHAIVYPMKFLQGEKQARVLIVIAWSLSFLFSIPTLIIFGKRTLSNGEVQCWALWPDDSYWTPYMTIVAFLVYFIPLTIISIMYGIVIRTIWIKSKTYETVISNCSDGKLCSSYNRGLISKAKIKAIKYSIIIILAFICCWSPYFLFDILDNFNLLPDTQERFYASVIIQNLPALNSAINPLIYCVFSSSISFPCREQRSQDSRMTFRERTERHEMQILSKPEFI
IL2 activator – IL-2 activation; IL-2 activation reporter assay, cell-based qHTS; stimulated with anti-CD3/CD4/CD28 beads; in transgenic mouse T cells; activation, % (series mostly up to about 46 µM); hit rate 0.065% among 360,000; AID 652025; in the data active means activation above about 50%; inconclusive means mostly about 30% to 49%; further: 0% is about no effect
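Readout: EGFP and DsRed signals by fluorescent plate cytometry. Unstimulated transgenic mouse T cells received compound 60 min before antibody-bead stimulation, then incubated 18 h at 37 degrees C.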
* marks the source's active call; other numbers are inactive results; u = inconclusive; x = no result shown; [ ] = dose if it differs, or a comment. This is a sample that favours compounds with a hit; in the whole collection about 1.9% have one here. Unless noted, the call rests on the fitted dose curve; in most records, active means well fitted curve in the direction sought with a large enough effect; inconclusive means small, poorly fitted or top-dose-only effect, or another doubt; inactive means no such curve, though single readings can be large; an effect the other way counts as inactive or inconclusive.

SMILES	RXFP1 agonist	BRCA1 expr act	Giardia kill	RXFP1 antagonist	NPSR antagonist	IL2 activator
O=C(CCC(=O)c1ccc[nH]1)c1ccc(Cl)cc1	0%	7.1µM*	-28	-5	-14%[46.1 µM]	-1
NC(=O)C1CC(=O)N(c2ccc(OCc3ccc(Cl)cc3Cl)cc2)C1 (configuration not stated)	-1%	44%	-20	-14	2%	-1
CCOC(=O)C1=CN(C(=O)OC(C)(C)C)C(CN2C(=O)COCC2=O)C1 (configuration not stated)	x	x	28	x	x	x
COCC(C)n1c(-c2ccc3c(c2)NC(=O)CO3)csc1=Nc1ccc(OC(F)F)cc1 (configuration not stated)	0%	-87%	5	-5	10µM*	-1
CCOc1ccccc1NC(=O)C(CC(C)C)NS(=O)(=O)c1ccc2c(c1)CCN2C(C)=O (configuration not stated)	2%	x	x	-4	x	x
O=C(O)c1ccc(N2C(=O)/C(=C\c3ccccc3)N=C2c2ccccc2)cc1	5%	-3%	15	-34	6.3µM*	0
Cc1ccc(C(=O)Cc2ccccc2)cc1	x	47%	10	-1	x	1
Cc1cc(C(=O)COC(=O)c2ccc(Br)o2)c(C)n1Cc1ccco1	1%	x	x	x	-35%	x
COc1ccc(CCNC(=O)c2cc3c(=O)n(C)c4cc(Cl)ccc4c3s2)cc1OC	25%	2%	x	x	x	x
Cc1cc(OCCOCC[N+](C)(C)Cc2ccccc2)ccc1C(C)(C)CC(C)(C)C	x	x	x	-29	x	x
O=[N+]([O-])c1cccc(/C=N/N2CCN(c3ccccn3)CC2)c1	0%	8.9µM*	16	17	-30%[46.1 µM]	0
CN(C)S(=O)(=O)c1ccc(-c2csc(N/N=C/c3ccco3)n2)cc1	0%	-86%	11	-72*	-9%	1
Cc1cc(C(=O)OCC(N)=O)c(C)n1-c1ccccc1	-3%	33%	2	u	6%	0
COc1cccc2cc(-c3nc(-c4cccs4)cs3)c(=O)oc12	6%	29%	-10	-11	-15%[46.1 µM]	76*
Cc1nnc(SCc2ccccc2)nc1-c1ccccc1	x	11µM*	2	x	x	-2
CS(=O)(=O)c1ccc(C(=O)OCC(=O)N2CCc3ccccc32)cc1[N+](=O)[O-]	x	-19%	1	x	x	x
CC(C)(C)c1ccc(/C=N/NC(=O)C2CCCC2)cc1	-3%	5.6µM*	-15	-3	x	-3
Cc1occc1C(=O)NCCCc1ccccc1	2%	13µM*	6	-9	-4%[46.1 µM]	-1
O=C(Nc1cccc2cccnc12)OCc1ccccc1	x	-8%	-22	x	x	x
CN(C)[C@@H]1C(=O)C(C(N)=O)=C(O)[C@@]2(O)C(=O)C3=C(O)c4c(O)cccc4C[C@H]3C[C@@H]12	x	x	x	-6	x	x
COc1cc(C(=O)/C=C/c2cccnc2)c([N+](=O)[O-])cc1OC	4%	-83%	-90*	x	x	-5
CC(CC(=O)Nc1ncc([N+](=O)[O-])s1)c1ccccc1 (configuration not stated)	2%	-39%	-86*	-12	u	-5
Cc1ccn2c(NC(=O)c3ccccc3)c(-c3cccs3)nc2c1	-4%	31%	-4	15	-13%[46.1 µM]	-2
CC(=O)c1c(C)[nH]c(C(=O)COC(=O)CCSc2ccccc2)c1C	0%	9%	5	-64*	5%	-1
COC(=O)c1ccc(/C=C2\Oc3ccccc3NC2=O)cc1	10%	2.2µM*	7	-13	x	-3
SMILES	RXFP1 agonist	BRCA1 expr act	Giardia kill	RXFP1 antagonist	NPSR antagonist	IL2 activator
CCOC(=O)N/N=C/c1ccccc1F	1%	10µM*	-8	5	-4%[46.1 µM]	0
CC(C)Cn1c(SCC(=O)NC(=O)NC2CCCC2)nc2ccccc21	1%	-46%	10	-66*	-24%[46.1 µM]	-1
Cc1ccccc1OCC(=O)NCC(=O)OC(c1ccccc1)c1ccccc1	x	6%	-28	x	x	x
C[n+]1ccc(/C=C/c2c[nH]c3ccc(F)cc23)cc1	-6%	-1%	-4	-2	x	95*
Cc1ccc(C)c(NC(=O)NCCN2CCCCC2)c1	1%	0%	-19	-77*	x	0
O=c1cc(O)c(Cl)c[nH]1	x	x	x	-18	x	x
Cc1ccc(CN2C(=O)SC(Nc3ccc(Cl)cc3)C2=O)cc1 (configuration not stated)	0%	x	x	-25	x	x
O=S(=O)(c1ccc2ccccc2c1)N1CCN(c2nc(-c3ccccc3)nc3ccccc23)CC1	x	3%	u	x	x	x
Cc1ccnc(NC(=O)c2ccc(Cl)c(S(=O)(=O)N3CCCCC3)c2)c1	1%	51%	-14	1	x	0
O=C1c2c(O)ccc(O)c2C(=O)c2c(NCCNCCO)ccc(NCCNCCO)c21	-1%	-84%	-3	u	10µM*	-7
Cc1cc2[nH]c3c(c[n+](C)c4ccccc34)c2cc1C	6%	-73%	-84*	u	u	-1
CCN(CC)/[N+]([O-])=N/OCOC(=O)C(C)c1ccc2cc(OC(C)=O)ccc2c1 (configuration not stated)	x	-4%	x	x	x	x
O=C(CC(NC(=O)c1ccccc1)c1ccccc1)OCc1nc(-c2cccc(Cl)c2)no1 (configuration not stated)	x	20%	x	x	x	x
Cc1ccc(C(=O)N(Cc2ccco2)Cc2sccc2C)cc1	0%	x	x	-98*	x	x
O=S1(=O)C2CC3C=CC2(O3)C(O)C(Cc2ccccc2)N1Cc1cccc(F)c1 (configuration not stated)	x	x	20	x	x	x
S=c1[nH]c2ccccc2n1CCOc1ccccc1	-1%	10%	14	-28	x	1
CCC(=O)Nc1ccc2nc(SCCOc3ccc(C)cc3OC)sc2c1	3%	-3%	x	x	x	x
CCOc1cc(-c2ccc(OC(=O)c3ccc(Cl)cc3)c(OC)c2)cc(=O)c2c(C)oc(C)c12	0%	x	x	-63*	x	x
CC1CCN(C(=O)Nc2ccc3nc(-c4ccco4)c(-c4ccco4)nc3c2)CC1	x	16%	-16	x	x	x
Cc1cc(Nc2cccc(C(F)(F)F)c2)nc2ccc(NC(=O)c3cccnc3)cc12	6%	x	x	-72*	x	x
Cn1c(-[n+]2c(-c3ccccc3)cc(-c3ccccc3)cc2-c2ccccc2)nc2cc([N+](=O)[O-])ccc21	2%	-4%	6	-24	10µM*	6
Cc1ccc(NC(=O)Cn2c(=O)n(CCC(=O)NCc3ccccc3Cl)c(=O)c3ccccc32)cc1	16%	-15%	x	x	x	x
COc1ccc(CCNC(=O)c2ccc(Cl)cc2)cc1	1%	16%	-2	-9	-6%[46.1 µM]	4
O=C(CCc1ccccc1)NCCSc1ccccc1	3%	5.6µM*	-10	1	-10%	-1
CC1CCCCC1NS(=O)(=O)CCNC(=O)c1ccc2c(c1)OCO2 (configuration not stated)	0%	-7%	6	2	x	1

Screening results as filed in PubChem BioAssay.
